Test results as given in PubChem BioAssay (NCI).
The panel holds about 83,000 compounds, 20% with a hit somewhere; the sample as a whole holds those more often.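 Growth was measured after 48 h exposure to one concentration of compound in 96-well plates. Values under 10 count as active.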 Values without a mark were called inactive. Calls of active or inactive are those of the source.

Each molecule was assayed on PC-3 prostate (assay: NCI-60 one-dose screen, 48 h (100 = growth as untreated, 0 = no growth, -100 = all killed)). Conditions: 10 µM unless noted.
Procedure: Growth inhibition of the PC-3 human tumor cell line is measured as a screen for anti-cancer activity. Cells are grown in 96 well plates and exposed to the test compound for 48 hours. Compounds are tested at a single concentration, which is 10^-5 M for most compounds. The reported endpoint is percent growth (GI% or GIPRCNT), where numbers from 0 - 100% represent growth inhibition, and numbers from -100% - 0 represent cell death. For example, a value of 40 represents 60% growth inhibition. A value of 0 means no net growth occurred over the course of the experiment. A value of -40 indicates 40% of cells at the beginning of the experiment died by the end of the experiment. A value of -100 means all cells are dead at the end of the experiment.
NCI-60 Human Tumor Cell Lines Screen was performed using the standard one-dose NCI protocol, which is described in more detail at https://dtp.cancer.gov/discovery_development/nci-60/default.htm.
Compounds with GIPRCNT values below 10 were considered active. Activity score was based on GIPRCNT using the following formula: […]
Score is 0 for GIPRCNT values of 100 or above, 50 for GIPRCNT values of 0, and 100 for GIPRCNT values of -100.

SMILES | growth
Clc1ccc2c(NCCCCNc3nc(N4CCOCC4)nc4ccccc34)ccnc2c1 | 38.9%
CC(=O)c1cc2c(N)c(C(=O)Nc3ccccc3)sc2nc1C | 81%
CSc1ccc(SC2c3ccc(C)cc3Oc3nc(N)c(C#N)c(N)c32)cc1 (stereo not given) | -76.2% (active)
C=CC(=O)Nc1cccc(-c2nc(SC)nc(NCCN3CCOCC3)c2C#N)c1 | 92.7%
NCCNc1nc(Nc2ccc(-c3nc4ccccc4[nH]3)cc2)c2cn[nH]c2n1 | 74%
O=C(C(=O)c1ccc2c(c1)OCO2)c1ccc2c(c1)OCO2 | 100%
CS(=O)(=O)c1ccc(-n2nc(-c3ccc(Br)cc3)c3ccccc3c2=O)cc1 | 89.3%
C=C(C)[C@@H]1CC[C@]2(C(=O)OC)CC[C@]3(C)[C@H](CC[C@@H]4[C@@]5(C)C/C(=C/c6cccc(I)c6)C(=O)C(C)(C)[C@@H]5CC[C@]43C)[C@@H]12 | 96%
CCCSc1ccc2nc(NC(=O)OC)[nH]c2c1 | 20.7%
CCNC(=O)Oc1ccc(/C(=C(\C)c2ccc(Cl)cc2)c2ccc(OCCN(CC)CC)cc2)cc1 | 31.4%
CN(Cc1cc(Cl)cc(Cl)c1O)Cc1cc(Cl)cc(Cl)c1O | 80.9%
COc1cc(-c2nn(-c3ccc(Br)cc3)cc2C(=O)O)ccc1O | 97.2%
COc1cc(-c2nn(-c3ccc(C(=O)O)cc3)cc2C(=O)O)ccc1O | 66.9%
COc1cc(/C=C/c2cc(/C=C/c3ccc(O)c(OC)c3)n(-c3c(C)cccc3C)c(=O)n2)ccc1O | -2.22% (active)
CN1C(=O)C2(SCC(C(=O)NCc3ccccc3)N2C(=O)C2CCCCC2)c2ccccc21 (stereo not given) | 82.8%
O=C1C=C(O)C(=O)C(CC2=C(O)C(=O)C=C(O)C2=O)=C1O | 95.2%
C/C1=C\CC[C@@]2(C)O[C@H]2[C@H]2OC(=O)C(CN3CCN(CC4C(=O)O[C@H]5[C@H]4CC/C(C)=C/CC[C@@]4(C)O[C@@H]54)CC3)[C@@H]2CC1 (stereo not given in full) | 92%
CC[C@@H](C(=O)[C@@H](C)[C@@H](O)[C@H](C)[C@@H]1O[C@@H]([C@@H](CC)C(=O)O)CC[C@@H]1C)[C@H]1OC2(C=C[C@@H](O)[C@]3(CC[C@@](C)([C@H]4CC[C@](O)(CC)[C@H](C)O4)O3)O2)[C@H](C)C[C@@H]1C (stereo not given in full) | 31.2%
CCOC(=O)c1sc(Nc2ccc(Cl)cc2)nc1C | 14.2%
COc1ccc(/C=C(\C#N)C(=O)Nc2cccc(Nc3nc(SC)nc(-c4cccc([N+](=O)[O-])c4)c3C#N)c2)cc1OC | 94.8%

SMILES | growth
O=C(/C=C/c1ccccc1)c1ccc(O)c(CN2CCN(c3cc4c(cc3F)c(=O)c(C(=O)O)cn4C3CC3)CC2)c1 | 18.3%
COc1cccc(-c2nc3sccn3c2-c2ccnc(NCCNS(=O)(=O)c3ccccc3)c2)c1 | 11.3%
O=C1NC(=O)C(c2ccc(Cl)cc2Cl)N1 (stereo not given) | 104%
CC(=O)OC[C@H]1O[C@H](OC(C)=O)[C@H](NC(=O)/C=C/CCl)[C@@H](OC(C)=O)[C@@H]1OC(C)=O | 70.4%
Clc1ccc2c(NCCCCNc3nc(N4CCCCC4)nc4ccccc34)ccnc2c1 | 25.6%
COc1ccc(/C=C\c2cc(OC)c(OC)c(OC)c2)cc1OC(=O)c1cccc(Cn2cc(CCOC(=O)[C@H](N)Cc3cn(C)c4ccccc34)nn2)c1 | 18.8%
CCCCCCN(CCCCCC)C(=N)c1ccnc2ccccc12 | 58.3%
N=C(N)c1ccc(-c2ccc(-c3ccc4ccccc4c3)s2)s1 | 71.9%
CC(C)(O)c1cn(CCCCN2C(=O)C(=O)c3ccccc32)nn1 | 96.3%
Clc1ccc2c(NCCCNc3nc(-n4ccnc4)nc4ccccc34)ccnc2c1 | 73.3%
CN(C)S(=O)(=O)c1ccc(S(=O)(=O)Nc2cccc(Cl)c2N2CCCCC2)cc1 | 60.3%
C=C1C(=O)O[C@H]2[C@H]1CC/C(COC(=O)c1cc3cc(OC)ccc3[nH]1)=C\CC[C@@]1(C)O[C@@H]21 | -71.5% (active)
Cc1ccc(NS(=O)(=O)c2ccc(-c3cnc(C4CC4)o3)cc2)cc1C | 22.7%
Clc1ccc2c(NCCNc3nc(N4CCCCC4)nc4ccccc34)ccnc2c1 | 9.71% (active)
C=CC(=O)Nc1cccc(-c2nc(SC)nc(NCc3ccccc3)c2C#N)c1 | 74.8%
CN(C)c1ccc(N=Nc2ccc(Br)cn2)c(O)c1 | 33.3%
CN1CCN(c2nc(NCCCNc3ccnc4cc(Cl)ccc34)c3ccccc3n2)CC1 | 43.4%
CC(=O)c1cc(C(=O)c2ccc3c(c2)Sc2ccccc2N3)n2ccccc12 | 22.2%
O=C(Cn1cccc(Nc2ccccc2)c1=O)Nc1ccccc1 | 97.3%
O=C1c2cc3c(cc2-c2c1c1cc(F)c(F)cc1c(=O)n2CCCn1ccnc1)OCO3 | 9.43% (active)
